Laboratory results from the supplement of paper PMC11150407.
Structures can show the parent of a compound that is named as a salt. The campaign covered roughly 2,100 compounds. About 180 (8.6%) showed an effect of 50% or more. This excerpt belongs to a sample that is enriched for strong results.

Each compound was assayed on MOLM1 and UCSD/AML1 (averaged) (assay: cell viability relative to DMSO control (POC); higher = less growth inhibition). Conditions: 1 µM; 72 h.
Method: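 Primary viability screen in the 3q26 EVI1-high AML cell lines MOLM1 and UCSD/AML1 (1.5e3 cells/well, 384-well), compounds at 1 uM for 72 h. ATP CellTiter-Glo read-out given as percent of viable cells over DMSO control (POC), averaged over duplicates. DMSO was the negative control and 5 uM etoposide the positive control. This mapping covers the MicroSource Spectrum and Selleck anticancer libraries (drug names).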
With COc1ccc(-c2coc3cc(O)ccc3c2=O)cc1 the cell viability was 108%. Work on CC12CCCC(O)(C1)C1CC(C)(C)C1CC2 (stereo not drawn) [beta-CARYOPHYLLENE ALCOHOL] yielded a cell viability of 111%. CC(=O)OC1CCC23CC1(C)CCC2C(C)(C)CC3OC(C)=O (stereo unspecified) gave a cell viability of 96.1%. Compound CCOc1cc2ncc(C#N)c(Nc3ccc(OCc4ccccn4)c(Cl)c3)c2cc1NC(=O)/C=C/CN(C)C [Neratinib (HKI-272)] has a cell viability of 14.7%. CN(C)C/C=C/C(=O)Nc1cc2c(Nc3ccc(F)c(Cl)c3)ncnc2cc1O[C@H]1CCOC1 [Afatinib (BIBW2992)] showed a cell viability of 52.9%. In the case of CCOc1cc2ncc(C#N)c(Nc3ccc(F)c(Cl)c3)c2cc1NC(=O)/C=C/CN(C)C [Pelitinib (EKB-569)], the cell viability was 14.4%. For COc1cc2ncnc(Nc3ccc(F)c(Cl)c3)c2cc1NC(=O)/C=C/CN1CCCCC1, the cell viability was 50.9%. COc1ccc2cc([C@H](C)CO)ccc2c1 showed a cell viability of 103%. COC(=O)C[C@H]1C(C)(C)[C@@H](O)[C@@H]2CC3=C4C=C(OC)O[C@@H](c5ccoc5)[C@]4(C)CCC3[C@@]1(C)C2=O (stereo partly drawn) [3-DEOXO-3beta-HYDROXYMEXICANOLIDE 16-ENOL ETHER] showed a cell viability of 100%. CCOC(=O)C(Cc1ccc(O)cc1)NC(C)=O (stereo unspecified) was tested, and the cell viability was 105%. For C/C(=C\C(=O)Nc1ccccc1C(=O)O)c1ccc2ccccc2c1, the cell viability was 104%. Compound COc1cc(C/C=C/c2ccccc2)c(OC)cc1O has a cell viability of 93.6%. Compound COc1cc(O)c(C)c(O)c1 has a cell viability of 106%. In the case of COc1ccc(C(=O)CC(=O)O)c2c1C=CC(C)(C)O2, the cell viability was 99.5%. In the case of CC(C)=CCC/C(C)=C/CC/C(C)=C/CC/C(C)=C/CC/C(C)=C/CC/C(C)=C/CC/C(C)=C/CC/C(C)=C/CC/C(C)=C/CO, the cell viability was 83.6%. O=c1c(-c2ccc(O)cc2)coc2c([C@@H]3O[C@H](CO)[C@@H](O)[C@H](O)[C@H]3O)c(O)ccc12 showed a cell viability of 120%. Compound CN1CCCC(n2nc(Cc3ccc(Cl)cc3)c3ccccc3c2=O)CC1 (stereo unspecified) has a cell viability of 101%. CNC(=O)c1cc(COc2nnc(Nc3ccc(Cl)cc3)c3ccoc23)ccn1 [Telatinib (BAY 57-9352)] was tested, and the cell viability was 94.5%. Clc1ccc(Nc2nnc(Cc3ccncc3)c3ccccc23)cc1 [Vatalanib dihydrochloride (PTK787)] was tested, and the cell viability was 44.6%. C=C(C)[C@H]1COc2cc3oc(=O)ccc3cc2O1 was tested, and the cell viability was 93.3%. Compound CC(C)C[C@@H](C(=O)N[C@H](C(=O)OC1CCCC1)c1ccccc1)[C@H](O)C(=O)NO [Tosedostat (CHR2797)] has a cell viability of 77.5%. O=C([O-])c1ccccc1O.[Na+] was tested, and the cell viability was 102%. COc1ccc2[nH]c([S+]([O-])Cc3ncc(C)c(OC)c3C)nc2c1 (stereo unspecified) gave a cell viability of 92.4%. COc1c(C)cnc(Cn2cnc3c(Cl)nc(N)nc32)c1C showed a cell viability of 4.8%. For COc1cc(-c2coc3cc(O)c(OC)c(O)c3c2=O)cc(O)c1OC, the cell viability was 90.5%. Work on O=C(O)c1cc(=O)c2cccc(O)c2[nH]1 yielded a cell viability of 102%. With C[C@H]1O[C@@H](O[C@H]2[C@@H](O)C[C@H](O[C@H]3[C@@H](O)C[C@H](O[C@H]4CC[C@@]5(C)[C@H](CC[C@@H]6[C@@H]5C[C@@H](O)[C@]5(C)[C@@H](C7=CC(=O)OC7)CC[C@]65O)C4)O[C@@H]3C)O[C@@H]2C)C[C@H](O)[C@@H]1O the cell viability was 3.03%. With C[C@H]1O[C@@H](O[C@H]2[C@@H](O)C[C@H](O[C@H]3[C@@H](O)C[C@H](O[C@H]4CC[C@@]5(C)[C@H](CC[C@@H]6[C@@H]5CC[C@]5(C)[C@@H](C7=CC(=O)OC7)CC[C@]65O)C4)O[C@@H]3C)O[C@@H]2C)C[C@H](O)[C@@H]1O the cell viability was 2.44%. Work on CO[C@H]1O[C@H](CO)C(O[C@@H]2OC(C(=O)O)[C@@H](O[C@H]3O[C@H](COS(=O)(=O)O)C(O[C@@H]4OC(C(=O)O)[C@@H](O[C@H]5O[C@H](CO)C(O[C@@H]6OC(C(=O)O)[C@@H](O[C@H]7O[C@H](COS(=O)(=O)O)C(O[C@@H]8OC(C(=O)O)=C[C@H](O)C8OS(=O)(=O)O)[C@H](O)[C@H]7NC(C)=O)[C@H](O)[C@H]6O)[C@H](O)[C@H]5NC(C)=O)[C@H](O)[C@H]4O)[C@H](O)[C@H]3NC(C)=O)[C@H](O)[C@H]2O)[C@H](O)[C@H]1NC(C)=O (stereo partly specified) yielded a cell viability of 86.8%. Compound COc1cc(O)c(C(C)=O)c(OC)c1 has a cell viability of 101%. Compound O=C(/C=C/C(=O)Oc1ccccc1C(=O)O)Oc1ccccc1C(=O)O has a cell viability of 110%. With C[C@H]1C(=O)CC[C@@H]2[C@]1(C)CC[C@H]1[C@@]2(C)CC[C@@]2(C)[C@@H]3CC(C)(C)CC[C@]3(C)CC[C@]12C the cell viability was 113%. COc1cc2oc3cc(OC)c(OC)c(CC=C(C)C)c3c(=O)c2c(O)c1CC=C(C)C was tested, and the cell viability was 99.9%. For CCCCCC1C(=O)CCC1CC(=O)O (stereo unspecified), the cell viability was 86.2%. O=C(O[C@@H]1Cc2c(O)cc(O)cc2O[C@@H]1c1cc(O)c(=O)c2c(O)c(O)cc([C@H]3Oc4cc(O)cc(O)c4C[C@H]3OC(=O)c3cc(O)c(O)c(O)c3)c2c1)c1cc(O)c(O)c(O)c1 gave a cell viability of 108%. Work on Cc1cc(O)c2c(c1)C(=O)c1cccc(O)c1C2=O yielded a cell viability of 115%. Compound Cc1cc(O)c2c(c1)C(=O)c1cccc(O)c1C2=O [Chrysophanic acid (Chrysophanol)] has a cell viability of 93.8%. O=C(O)c1cc(O)c(=O)c2c(O)c(O)ccc2c1 gave a cell viability of 108%. CCC(C)C(NC)C(=O)O (stereo unspecified) was tested, and the cell viability was 118%. Compound COC(=O)c1ccc2c(C(=Nc3ccc(N(C)C(=O)CN4CCN(C)CC4)cc3)c3ccccc3)c(O)[nH]c2c1 [BIBF1120 (Vargatef)] has a cell viability of 11.9%. Compound CC(=O)c1ccc[nH]1 has a cell viability of 92.8%. In the case of C=CC(C)(O)CCC1C(=C)CC(OC(C)=O)C2C(C)(C)CCCC12C (stereo unspecified), the cell viability was 98.6%. With O=C1CC[C@]23/C=C/C(=O)NCCCCNCCCNC(=O)/C=C/c4ccc(c2c4)O[C@@H]3C1 the cell viability was 97.1%. With COC1=CC(c2cc3ccccc3[nH]2)=N/C1=C\c1[nH]c(C)cc1C [Obatoclax mesylate (GX15-070)] the cell viability was 18.7%. With CC1(C)O[C@H]2[C@H](O)C[C@](O)(C(N)=O)C[C@H]2O1 the cell viability was 94.1%. With CC1(C)[C@@H](O)CC[C@]2(C)[C@H]3C(=O)C=C4[C@H]5C[C@@](C)(C(=O)O)CC[C@]5(C)CC[C@@]4(C)[C@]3(C)CC[C@@H]12 [18alpha-GLYCYRRHETINIC ACID] the cell viability was 95.3%.
